In PubChem BioAssay (NCI):
Compounds without any hit were thinned out: in the full panel of roughly 79,000, 15% have a hit. Rule as the data show it: active = growth inhibition above about 70%; inactive = the rest.

What was measured:
[1] = NCI Yeast Anticancer Drug Screen. Data for the rad50 strain (AID 155);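 also: 0% = growth of vehicle-only cultures of the same strain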; details: S. cerevisiae rad50 strain growth inhibition; at 50.0 µM; hits give high values
How it was run: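 A DNA repair-deficient yeast mutant serves as the test organism; compound-induced growth inhibition is calculated against vehicle-treated cells.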

[2] = NCI Yeast Anticancer Drug Screen. Data for the mec2-1 strain (AID 157); details: S. cerevisiae mec2-1 strain, at 50.0 µM, hits give high values
How it was run: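 Cells of the genetically defined mec2-1 yeast strain are incubated with test compound. Inhibition of growth is calculated against vehicle-treated controls.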

[3] = NCI Yeast Anticancer Drug Screen. Data for the sgs1 mgt1 strain (AID 161);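 also: 0% = growth of cultures given vehicle only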; details: S. cerevisiae sgs1 mgt1 strain, at 50.0 µM, hits give high values
How it was run: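 Mutant yeast exposed to compound; growth scored against vehicle-only wells.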

[4] = NCI Yeast Anticancer Drug Screen. Data for the cln2 rad14 strain (AID 165);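 also: 0% = growth equal to vehicle treated cultures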; details: S. cerevisiae cln2 rad14 strain, at 50.0 µM, hits give high values
How it was run: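 The screen exposed genetically defined yeast (cln2 rad14) to test compounds and scored growth inhibition relative to vehicle-treated controls.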

[5] = NCI Yeast Anticancer Drug Screen. Data for the bub3 strain (AID 167); details: S. cerevisiae bub3 mutant strain, at 50.0 µM, hits give high values
How it was run: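 Inhibition values come from growth of compound-treated mutant yeast normalised to vehicle-treated controls.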

[6] = NCI Yeast Anticancer Drug Screen. Data for the mlh1 rad18 strain (AID 175); details: S. cerevisiae mlh1 rad18 strain growth inhibition; at 50.0 µM; hits give high values
How it was run: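 Compound-treated yeast growth, normalised to vehicle controls. Strain bears defined DNA repair mutations.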

Measured: growth inhibition

[Pd].[Pd].[S-]CC[S-].[S-]CC[S-].c1ccc([PH+](c2ccccc2)c2ccccc2)cc1.c1ccc([PH+](c2ccccc2)c2ccccc2)cc1
inactive: [1] -4.9% | [2] 5.5% | [3] 8.9% | [4] -22.1% | [5] -2.35% | [6] 13.1%

Cc1cccc(C)c1N
inactive: [1] 10.3% | [2] 2.4% | [3] -9.65% | [4] -36.5% | [5] 1.7% | [6] 16.8%

O=C1CC2(CCNCC2)C(=O)N1N1CCOCC1
inactive: [1] 19.6% | [2] -0.15% | [3] 5.4% | [4] 7.55% | [5] 2.6% | [6] 6%

c1ccc(-c2sc3cccc[n+]3c2-c2ccccc2)cc1
inactive: [1] -5.3% | [2] 0.6% | [3] -14.5% | [4] -10.4% | [5] 13.4% | [6] -3.35%

CN1C2CCCC1CC(=O)C2
inactive: [1] -10.3% | [2] -3.55% | [3] -19.4% | [4] -22.4% | [5] -3.55% | [6] -10.8%

O=C1NC2(CCCCC2)C(=O)N1CCCCN(CCCl)CCCl
inactive: [1] 1% | [2] 9.8% | [3] 9.2% | [4] 5.2% | [5] 21.4% | [6] -5.85%

ClC1CC2OC(Cl)CC2O1 (stereo not drawn)
inactive: [1] 5.2% | [2] 1.05% | [3] -19.1% | [4] -20.9% | [5] 0.4% | [6] 1.15%

CN(C)P(=O)(N(C)C)N1CCCCCC1
inactive: [1] -8.2% | [2] -21.6% | [3] 0% | [4] -18.4% | [5] 3.4% | [6] -10.6%
